40 compounds from PubChem BioAssay (Tox21) can be followed below.

Records with an inconclusive call do not appear. A number with no mark means an inactive call. Activity calls are given as the source filed them. Calls follow the shape of the dose curve; as a rule, active = well fitted cell-killing curve with a large enough effect in the repeat runs; inconclusive = weak or mixed curves, or effect the other way; inactive = flat fitted curve, though single readings scatter.
% is scaled to controls: 0 for no effect and ±100 for the full control effect.

A short description of the test: qHTS RealTime-Glo MT Cell Viability Assay in HEK293 cells - 0 hour (AID 1224880). Also: top concentration of the series differs between compounds; nearly all actives have a fitted effect of over 45% in size. Particulars: RealTime-Glo luminescence; series mostly up to 76.8 µM; activity change, negative = cytotoxicity: at the top concentration. An excerpt:
U.S. Tox21 Program National Center for Advancing Translational Sciences [NCATS] NIH Chemical Genomics Center [NCGC] U.S. Environmental Protection Agency [EPA] National Institutes of Environmental Health Sciences [NIEHS] National Toxicology Program [NTP] U.S. Food and Drug Administration [FDA] Tox21 Assay Overview: Measure of cell viability is critical in the cell-base assay. Analysis of cell viability is necessary for the characterization of cell responses to cytotoxic drugs and environmental stress. A RealTime-Glo MT Cell Viability Assay to monitor cell viability in real time of continues cell culture during 40 hours of compound treatment was used to screen Tox21 10K library compounds in Hek293 cells. The RealTime-Glo MT Cell Viability Assay is a nonlytic, homogeneous, bioluminescent method to measure cell viability in real time using a simple, plate-based method. The assay involves adding NanoLuc luciferase and a cell-permeant prosubstrate to cells in culture. Viable cells reduce the proprietary prosubstrate to generate a substrate for NanoLuc luciferase. This substrate diffuses from cells into the surrounding culture medium, where it is rapidly used by the NanoLuc Enzyme to produce a luminescent signal. The signal correlates with the number of viable cells, making the assay well suited for cytotoxicity studies.
Tox21 Assay Protocol Summary: The mixture of Hek293 cell suspension and reagents were dispensed at 600cells/6 ul/well in 1536-well tissue culture treated black solid bottom plates using a Multidrop dispenser. After the assay plates were incubated at a 37 C/5% CO2 incubator for 5 hours, 23 nL of compounds dissolved in DMSO, positive and negative controls was transferred to the assay plate by a pintool work station. The plates were incubated at 37 C for 40 hours. The luminescence intensity were measured at 0h, 8h, 16h, 24h, 32h and 40h time points using ViewLux plate reader during compound treatment.
As for `O=C(O)C(O)C(O)C(=O)O` (stereo not given), the “activity change, negative = cytotoxicity” value was -3.57%.
With `CNC(=O)Oc1cccc(N=CN(C)C)c1`, the “activity change, negative = cytotoxicity” value is 2.54%.
Still for that read-out and setting: the figure for `CN1CC[C@]23c4c5ccc(O)c4O[C@H]2[C@@H](O)CC[C@H]3[C@H]1C5` is -6.55%.
As for `c1ccc2sc(SNC3CCCCC3)nc2c1`, the outcome was inactive.
As to `O=S(=O)(Cl)Cl`, the “activity change, negative = cytotoxicity” value is 0.614%.
On the same count and under the same terms, under `CC(=O)NNc1ccccc1` stands -5.36%; under `C=CC(=O)OCC`, -5.39%.
The same measure, in the same setting: the figure for `C[N+]1(CCF)[C@@H]2CC[C@H]1CC(OC(=O)C(O)(c1ccccc1)c1ccccc1)C2` (stereo not given in full) is 12.2% [at 35.3 µM].
`CC1(C)[C@H](C(=O)O[C@H](C#N)c2cccc(Oc3ccccc3)c2)[C@@H]1C=C(Br)Br`: the outcome was inactive.
Regarding `CC(C)(C)N(NC(=O)c1ccc(Cl)cc1)C(=O)c1ccccc1`, the “activity change, negative = cytotoxicity” value was 2.48%.
The same measure, in the same setting: under `Oc1cccc(Cl)c1` stands 6.23%; under `O=C1NC(=O)C(=O)C(=O)N1`, -6.71%; under `C=CC(=O)NC(C)(C)CC(C)=O`, 0.758%.
On the same count and under the same terms, the figure for `O=C(O)c1cc(I)cc(I)c1I` is -2.61%; for `Cc1nc2ccccc2c(=O)n1-c1ccccc1Cl` it is -16%.
For the compound `O=C(Cc1ccccc1)OCCc1ccccc1`, the “activity change, negative = cytotoxicity” value is -5.68%.
Same read-out and setting: under `CCC1(CCC(C)C)C(=O)NC(=O)NC1=O` stands -2.44%.
Still for that read-out and setting: under `CCCC[N+]1(C)[C@@H]2CC(OC(=O)[C@H](CO)c3ccccc3)C[C@H]1[C@@H]1O[C@@H]12` (stereo not given in full) stands -2.1% [at 35.3 µM].
Same read-out and setting: under `CCC1CCC(=O)O1` (stereo not given) stands 4.52%; under `CON(C)C(=O)Nc1ccc(Cl)cc1`, -1.82%; under `C[C@]12CC[C@H]3[C@@H](CCC4=CC(=O)CC[C@@H]43)[C@@H]1CC[C@@H]2OC(=O)CCc1ccccc1`, -1.85% [at 35.3 µM].
As for `Cc1ccc(N)c(C)c1`, the outcome was inactive.
Regarding `FC(F)OC(F)(F)C(F)Cl` (stereo not given), the “activity change, negative = cytotoxicity” value is -1.05%.
Still for that read-out and setting: under `CN(C)N` stands 1.88%.
Regarding `CCCCC#N`, the “activity change, negative = cytotoxicity” value is -8.84%.
The same measure, in the same setting: under `C=CCOCC1CO1` (stereo not given) stands -1.35%.
On the same count and under the same terms, under `O=S(=O)(c1ccccc1)c1ccccc1` stands -2.62%.
Turning to `Clc1ccc(Cl)c(Cl)c1`, the compound was classed as inactive.
For the compound `Cc1cccc(C)c1NC1=NCCCS1`, the “activity change, negative = cytotoxicity” value was -3.62% [at 35.3 µM].
On the same count and under the same terms, under `COc1cc(C[C@@H](C)N)c(OC)cc1Br` stands 12.1%; under `CCOC(C(=O)OCCN(C)C)(c1ccccc1)c1ccccc1`, 16.9% [at 35.3 µM]; under `O=C(N/N=C/c1ccc([N+](=O)[O-])o1)c1cc([N+](=O)[O-])cc([N+](=O)[O-])c1O`, -18.8% [at 35.3 µM].
Same read-out and setting: the figure for `CCCCC(CC)COC(=O)c1c(Br)c(Br)c(Br)c(Br)c1C(=O)OCC(CC)CCCC` (stereo not given) is 5.2% [at 35.3 µM]; for `O=C(Cl)OCCOCCOC(=O)Cl` it is 11.2%.
Regarding `C[Si](Cn1cncn1)(c1ccc(F)cc1)c1ccc(F)cc1`, the result was inactive.
`CCCCCBr`: the “activity change, negative = cytotoxicity” value was 0%.
The same measure, in the same setting: the figure for `CCN(C(C)=O)c1cccc(-c2ccnc3c(C#N)cnn23)c1` is 3.25% [at 35.3 µM].
`CCC(C)Cl` (stereo not given): the “activity change, negative = cytotoxicity” value was 12.1%.
Still for that read-out and setting: the figure for `CC(C)c1ccc(NC(=O)N(C)C)cc1` is 4.24%; for `CCCCCl` it is -4.32%.
